Measured values reported in PubChem BioAssay (NCI).
About 79,000 compounds went through this panel and 15% of them were active in at least one assay; those are over-represented in the sample as a whole. Activity calls are given as the source filed them. Rule as the data show it: active = growth inhibition above about 70%; inactive = the rest.

Assays:
[1] = NCI Yeast Anticancer Drug Screen. Data for the rad50 strain (AID 155);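 also: 0% = growth of vehicle-only cultures of the same strain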; settings: S. cerevisiae rad50 strain growth inhibition; at 50.0 µM; stronger effect = higher value
Outline: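 Growth of the mutant yeast was measured after compound exposure and referenced to vehicle-treated cultures.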

[2] = NCI Yeast Anticancer Drug Screen. Data for the mec2-1 strain (AID 157); settings: S. cerevisiae mec2-1 strain, at 50.0 µM, stronger effect = higher value
Outline: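 Cells of the genetically defined mec2-1 yeast strain are incubated with test compound. Inhibition of growth is calculated against vehicle-treated controls.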

[3] = NCI Yeast Anticancer Drug Screen. Data for the sgs1 mgt1 strain (AID 161);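 also: 0% = growth of cultures given vehicle only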; settings: S. cerevisiae sgs1 mgt1 strain, at 50.0 µM, stronger effect = higher value
Outline: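 Inhibition of yeast growth, normalised to vehicle-treated controls, is reported for a strain bearing genetic alterations in DNA damage repair.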

[4] = NCI Yeast Anticancer Drug Screen. Data for the cln2 rad14 strain (AID 165);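 also: 0% = growth equal to vehicle treated cultures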; settings: S. cerevisiae cln2 rad14 strain, at 50.0 µM, stronger effect = higher value
Outline: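 The screen exposed genetically defined yeast (cln2 rad14) to test compounds and scored growth inhibition relative to vehicle-treated controls.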

[5] = NCI Yeast Anticancer Drug Screen. Data for the bub3 strain (AID 167); settings: S. cerevisiae bub3 mutant strain, at 50.0 µM, stronger effect = higher value
Outline: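 Whole-cell yeast assay. The mutant strain was incubated with compounds, and growth inhibition was determined by comparison with vehicle-treated cells.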

[6] = NCI Yeast Anticancer Drug Screen. Data for the mlh1 rad18 strain (AID 175); settings: S. cerevisiae mlh1 rad18 strain growth inhibition; at 50.0 µM; stronger effect = higher value
Outline: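 Compound-treated yeast growth, normalised to vehicle controls. Strain bears defined DNA repair mutations.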

Measured: growth inhibition

CCCc1ccc(N)cc1
inactive: [1] 3.25% | [2] -38.4% | [3] -9.1% | [4] -18.1% | [5] -24.4% | [6] -15.7%

C=C(CBr)CCCOCc1ccccc1
inactive: [1] 10.8% | [2] -7.25% | [3] -7.15% | [4] 2.1% | [5] -5.35% | [6] -7.55%

Cc1ccc(OC(=O)c2cc([N+](=O)[O-])cc([N+](=O)[O-])c2)cc1
inactive: [1] 4.4% | [2] -0.5% | [3] 13.3% | [4] -12.8% | [5] 2% | [6] -0.7%

CN(C)c1ncnc2c1cnn2-c1ccccc1
inactive: [1] -4.45% | [2] -4.35% | [3] 0.2% | [4] -40.8% | [5] -0.25% | [6] -3.15%

[N-]=[N+]=NC1CC(n2ccc(=O)[nH]c2=O)OC1CO (configuration not stated)
inactive: [1] -16.6% | [2] -21.9% | [3] 3.3% | [4] -13.6% | [5] -12.8% | [6] -6.85%

Cc1ccc(NC(=S)NCCc2ccccn2)cc1C
inactive: [1] 29.2% | [2] 13.8% | [3] 28.9% | [4] 1.45% | [5] 21.3% | [6] 21.6%

Cc1ccc(Cl)nn1
inactive: [1] 10% | [2] -1.25% | [3] -2.55% | [4] -3.3% | [5] 12.9% | [6] 2.1%

CCC#CCN(CCC)CCC
inactive: [1] -8.55% | [2] 7.1% | [3] -10.7% | [4] -41.1% | [5] -17.9% | [6] -18.9%

OCC(O)C(O)C(O)[C@H](O)c1nc2ccccc2[nH]1 (some centres not stated)
inactive: [1] -15.7% | [2] -1.7% | [3] 0.15% | [4] -19.6% | [5] 27.4% | [6] 14.8%

CCC(=O)OC1CCCCC1C1CCCCC1 (configuration not stated)
inactive: [1] 1.55% | [2] -2.35% | [3] 8% | [4] -37.6% | [5] -3.45% | [6] -3.9%

CC(=O)CC(C)(C)N
inactive: [1] -0.1% | [2] -9.7% | [3] -1.4% | [4] -6.05% | [5] 3.1% | [6] -2.1%

COc1ccc(-c2c(O)c3cccc(-c4ccccc4)c3oc2=O)cc1
inactive: [1] 2.7% | [2] 6.7% | [3] -2.9% | [4] 2.95% | [5] 15% | [6] 7.5%

CC(C)OC(=O)c1cc(N)ccc1Cl
inactive: [1] 29.1% | [2] 23.4% | [3] 17.4% | [4] 2.45% | [5] 38.4% | [6] 34%

COC(=O)CCC(=O)NCC(=O)OCc1ccccc1
inactive: [1] 0.55% | [2] -1.85% | [3] -13.9% | [4] 3.05% | [5] -11.8% | [6] 19.2%

O=C(Nc1ccc(CSc2ccc(Cl)cc2)o1)N1CCOCC1
inactive: [1] 15.7% | [2] 8% | [3] 40.8% | [4] 20.9% | [5] 38.4% | [6] 25.4%

O=C1CCCc2ccc3c(c21)CC1(Cc2ccccc2C1)C3
inactive: [1] -7.05% | [2] -40.2% | [3] 8.65% | [4] -6% | [5] 4.05% | [6] -5.8%

Cc1ccc(NC(=O)c2cc3ccccc3c(N=Nc3ccccc3O)c2O)c(C)c1
inactive: [1] -11.9% | [2] 5.4% | [3] 9% | [4] 9.85% | [5] 12.6% | [6] 10.7%

Clc1cc(Br)c2c(Cl)ccnc2c1Br
inactive: [1] 35.6% | [2] -1.3% | [3] 7.5% | [4] -8.65% | [5] 0.85% | [6] 20%

NC(CCCCn1nnc2c(=O)[nH]cnc21)C(=O)O (configuration not stated)
inactive: [1] -12.3% | [2] -26.2% | [3] 6% | [4] -36.9% | [5] 7.1% | [6] -15.6%

Nc1cccc2c1CCC=C2
inactive: [1] -0.05% | [2] -6.5% | [3] -3.55% | [4] -6% | [5] 7.6% | [6] -1.9%

N#CCCNCCC[Si]12OCCN(CCO1)CCO2
inactive: [1] 6.5% | [2] 1.35% | [3] 10.5% | [4] 56.9% | [5] 7.15% | [6] 2.4%

O=C(CCC(=O)Nc1ccc(Cl)c(Cl)c1)Nc1ccc(Cl)c(Cl)c1
inactive: [1] 50.9% | [2] 46.5% | [3] 49% | [4] 39.1% | [6] 63%
active: [5] 78.2%

CC1CCC(OC(=O)Cc2ccccc2)CC1 (configuration not stated)
inactive: [1] 26.7% | [2] 18% | [3] 9.55% | [4] -15.1% | [5] 18.5% | [6] 24.6%

CCCCCCCCCCCCCCNC(=O)C(C)O (configuration not stated)
inactive: [1] 2% | [2] -23.8% | [3] -15.7% | [4] -35.2% | [5] 11.3% | [6] -2.2%

Nc1ncnc2nc(N3CCN(CCO)CC3)[nH]c12
inactive: [1] 9.45% | [2] -8.75% | [3] -34.1% | [4] -29.5% | [5] -26.2% | [6] -12.5%

c1csc(-c2cc(-c3ccsc3)c(-c3ccsc3)s2)c1
inactive: [1] -37.5% | [2] -48.4% | [3] -33.6% | [4] -5.35% | [5] -15.9% | [6] -8.6%

CCCC(=O)c1c(C)cc(C)cc1C
inactive: [1] -6.6% | [2] -19.7% | [3] -24.4% | [4] 9.45% | [5] -7.55% | [6] 11.1%

CCc1ccc2[nH]c(C(=O)O)cc2c1
inactive: [1] -15.4% | [2] -18.4% | [3] -1.75% | [4] -11.8% | [5] -21.6% | [6] 4.45%

CC1(C)CC(=O)NC1=O
inactive: [1] 30.8% | [2] 2% | [3] 8.55% | [4] -0.2% | [5] -19% | [6] 9.3%

CC(C)C/C(CC(=O)CCC(=O)Nc1ccccc1[N+](=O)[O-])=N\NC(=O)c1cc2ccccc2cc1O
inactive: [1] 17.8% | [2] 24.1% | [3] -11.8% | [4] 26.2% | [5] 9.8% | [6] 29.9%

O=C(Nc1ccccc1)OCC(CN1CCCCC1)OC(=O)Nc1ccccc1 (configuration not stated)
inactive: [1] -35.7% | [2] -38% | [3] -13.8% | [4] 5.55% | [5] -23.8% | [6] -37.1%

CN(C)CCC(=O)c1cccnc1
inactive: [1] 9.9% | [2] -17.1% | [3] -3.35% | [4] -4.8% | [5] 5.65% | [6] -1.2%

Cc1cc(Cl)ccc1N=Cc1ccc(C=Nc2ccc(Cl)cc2C)cc1
inactive: [1] 14.2% | [2] 3.6% | [3] -5.05% | [4] -1.55% | [5] 10.8% | [6] -0.5%

Cc1cc2ncn(CO)c2cc1C
inactive: [1] -4.5% | [2] -0.2% | [3] 18.8% | [4] -7.4% | [5] 20% | [6] 0.75%

CCN(CC)CCSCCSCCN(CC)CC
inactive: [1] -24.7% | [2] -1.55% | [3] -3.05% | [4] -39% | [5] 8.65% | [6] -10.3%

COc1ccc(S(=O)(=O)Oc2ccc(Cl)cc2)cc1
inactive: [1] -2.35% | [2] 11.6% | [3] 18.1% | [4] -234% | [5] 42.5% | [6] 9.05%

C/C(=C1\C(=O)Nc2ccccc21)c1cccnc1
inactive: [1] -8.2% | [2] -9.25% | [3] -9.5% | [4] 11.3% | [5] -10.4% | [6] -7.55%

CCCC(O)C(C)C(C)O (configuration not stated)
inactive: [1] -28.5% | [2] -16.1% | [3] -17.4% | [4] 25.1% | [5] -2.15% | [6] -8.75%

CCCCCCCC(=O)CC(C)C
inactive: [1] 12.1% | [2] -11.7% | [3] 0.6% | [4] -2.5% | [5] -21.4% | [6] 6.65%

c1ccc2c(c1)C1CCCCCC21N1CCOCC1 (configuration not stated)
inactive: [1] 18% | [2] 1.05% | [3] -14.4% | [4] -5.45% | [5] -30.4% | [6] 7.6%

CCOC(=O)C1(C)CCCCC1=O (configuration not stated)
inactive: [1] 7.45% | [2] -6.55% | [3] 3.2% | [4] 7.95% | [5] 5.9% | [6] 2.95%

O=C1NC2(CCCC2)C(=O)N2CCCC12 (configuration not stated)
inactive: [1] -8.65% | [2] -17.6% | [3] 17.7% | [4] -5.75% | [5] 0.3% | [6] 27.2%
